Assay results: the supplement of paper PMC11732987, “Enantioselective OTUD7B fragment discovery through chemoproteomics screening and high-throughput optimisation” (Communications Chemistry, 2025)

Assays:
Assay in all cases: log2 ratio of Biotin-Ahx-Ub-VS probe labelling (fragment/DMSO); higher = less target engagement (more negative = stronger competition), active = hit call of the paper (q ≤ 0.05, log2 ratio ≤ -1)
Settings in all cases: compound concentration: 200 uM; treatment time: 3 h
USP34 = USP34 (UniProt Q70CQ2)
Summary of the method: (§1)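 Labelling with Biotin-Ahx-Ub-VS (0.5 µM final, 1 h) followed a 3 h triplicate treatment of HEK293T lysate (495 µg per sample, Tris/CHAPS/IGEPAL buffer with protease inhibitors) with fragment at 200 µM or vehicle. Labelled DUBs were NeutrAvidin-enriched, digested with LysC and trypsin, and run by diaPASEF LC-MS/MS. The values, average log2 fragment/vehicle ratios by unpaired t-test, come from global-median-normalised Spectronaut label-free quantities. Proteins with ≥2 unique peptides were used.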

USP36 = target: T1, USP36 (UniProt Q9P275)
T1 sequence (whole entry): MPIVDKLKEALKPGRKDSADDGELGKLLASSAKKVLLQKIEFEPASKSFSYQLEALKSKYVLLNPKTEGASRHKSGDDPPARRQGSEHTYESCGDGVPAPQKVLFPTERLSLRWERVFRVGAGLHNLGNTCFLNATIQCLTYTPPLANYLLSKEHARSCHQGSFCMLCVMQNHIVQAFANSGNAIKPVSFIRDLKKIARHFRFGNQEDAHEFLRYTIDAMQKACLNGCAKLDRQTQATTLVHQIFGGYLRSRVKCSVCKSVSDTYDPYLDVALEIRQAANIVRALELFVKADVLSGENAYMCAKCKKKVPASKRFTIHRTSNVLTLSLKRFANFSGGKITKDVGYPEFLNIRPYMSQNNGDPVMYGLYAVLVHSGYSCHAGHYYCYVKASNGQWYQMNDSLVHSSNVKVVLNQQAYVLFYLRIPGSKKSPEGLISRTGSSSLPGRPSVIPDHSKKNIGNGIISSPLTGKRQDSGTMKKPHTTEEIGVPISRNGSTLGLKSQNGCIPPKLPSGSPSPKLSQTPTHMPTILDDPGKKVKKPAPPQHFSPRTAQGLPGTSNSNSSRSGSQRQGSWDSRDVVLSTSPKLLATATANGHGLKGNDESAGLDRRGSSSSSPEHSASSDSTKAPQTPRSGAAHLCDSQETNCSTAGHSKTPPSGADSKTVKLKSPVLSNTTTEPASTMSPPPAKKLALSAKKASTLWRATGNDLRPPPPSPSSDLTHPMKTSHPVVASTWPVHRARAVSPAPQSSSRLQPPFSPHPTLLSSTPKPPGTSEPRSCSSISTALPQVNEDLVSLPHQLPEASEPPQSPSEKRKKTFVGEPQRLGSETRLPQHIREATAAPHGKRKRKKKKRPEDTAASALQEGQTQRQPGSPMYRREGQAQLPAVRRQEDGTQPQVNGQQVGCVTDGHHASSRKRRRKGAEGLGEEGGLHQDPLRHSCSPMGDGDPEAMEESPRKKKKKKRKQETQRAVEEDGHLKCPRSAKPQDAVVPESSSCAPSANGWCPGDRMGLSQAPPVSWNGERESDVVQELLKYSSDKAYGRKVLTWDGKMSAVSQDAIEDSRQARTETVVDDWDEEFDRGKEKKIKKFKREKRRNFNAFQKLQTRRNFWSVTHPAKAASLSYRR
Summary of the method: as §1

USP38 = target: T2, USP38 (UniProt Q8NB14)
T2 sequence (whole entry): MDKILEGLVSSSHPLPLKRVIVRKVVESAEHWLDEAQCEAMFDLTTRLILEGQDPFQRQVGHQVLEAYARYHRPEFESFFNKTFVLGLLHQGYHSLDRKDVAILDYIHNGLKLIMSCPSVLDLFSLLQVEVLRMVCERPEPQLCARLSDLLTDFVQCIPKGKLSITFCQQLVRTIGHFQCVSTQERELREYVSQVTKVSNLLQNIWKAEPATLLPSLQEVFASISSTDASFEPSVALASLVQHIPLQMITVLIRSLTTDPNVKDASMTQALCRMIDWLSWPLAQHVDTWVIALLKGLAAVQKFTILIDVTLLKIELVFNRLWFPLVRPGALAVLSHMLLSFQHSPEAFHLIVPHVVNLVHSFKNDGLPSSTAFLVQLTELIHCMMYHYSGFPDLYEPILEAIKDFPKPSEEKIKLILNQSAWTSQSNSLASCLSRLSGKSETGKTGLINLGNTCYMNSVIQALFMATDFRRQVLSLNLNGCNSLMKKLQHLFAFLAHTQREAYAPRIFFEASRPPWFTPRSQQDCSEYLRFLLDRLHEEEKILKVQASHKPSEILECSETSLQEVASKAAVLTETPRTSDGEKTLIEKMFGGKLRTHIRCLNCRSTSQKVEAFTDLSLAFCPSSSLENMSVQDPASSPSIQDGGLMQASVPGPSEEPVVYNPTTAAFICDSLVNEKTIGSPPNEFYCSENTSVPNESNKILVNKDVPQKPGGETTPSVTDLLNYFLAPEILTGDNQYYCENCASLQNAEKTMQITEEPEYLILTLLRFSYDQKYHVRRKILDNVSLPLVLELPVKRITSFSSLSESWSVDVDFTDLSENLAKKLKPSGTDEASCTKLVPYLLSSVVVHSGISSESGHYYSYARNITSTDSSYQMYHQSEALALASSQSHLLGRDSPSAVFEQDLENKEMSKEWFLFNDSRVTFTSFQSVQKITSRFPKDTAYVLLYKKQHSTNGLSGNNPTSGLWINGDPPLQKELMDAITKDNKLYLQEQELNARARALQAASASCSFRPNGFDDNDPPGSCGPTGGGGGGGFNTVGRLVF
Summary of the method: as §1

USP39 = target: T3, USP39 (UniProt Q53GS9)
T3 sequence (whole entry): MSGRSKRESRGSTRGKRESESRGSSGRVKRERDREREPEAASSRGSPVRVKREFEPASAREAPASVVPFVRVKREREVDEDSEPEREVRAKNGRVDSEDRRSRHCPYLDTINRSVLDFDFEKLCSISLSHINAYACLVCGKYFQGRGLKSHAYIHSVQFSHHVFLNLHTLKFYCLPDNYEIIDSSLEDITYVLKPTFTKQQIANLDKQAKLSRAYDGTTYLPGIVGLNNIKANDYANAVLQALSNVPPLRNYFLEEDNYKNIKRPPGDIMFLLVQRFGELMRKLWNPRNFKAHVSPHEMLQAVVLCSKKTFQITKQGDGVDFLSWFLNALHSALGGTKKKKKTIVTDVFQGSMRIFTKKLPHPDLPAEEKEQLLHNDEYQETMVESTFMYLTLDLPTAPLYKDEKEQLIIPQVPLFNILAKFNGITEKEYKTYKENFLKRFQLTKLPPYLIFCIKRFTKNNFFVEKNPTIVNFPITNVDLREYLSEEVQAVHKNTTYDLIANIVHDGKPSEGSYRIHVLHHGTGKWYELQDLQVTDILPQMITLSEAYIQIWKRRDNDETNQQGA
Summary of the method: as §1

USP4 = target: T4, USP4 (UniProt Q13107)
T4 sequence (whole entry): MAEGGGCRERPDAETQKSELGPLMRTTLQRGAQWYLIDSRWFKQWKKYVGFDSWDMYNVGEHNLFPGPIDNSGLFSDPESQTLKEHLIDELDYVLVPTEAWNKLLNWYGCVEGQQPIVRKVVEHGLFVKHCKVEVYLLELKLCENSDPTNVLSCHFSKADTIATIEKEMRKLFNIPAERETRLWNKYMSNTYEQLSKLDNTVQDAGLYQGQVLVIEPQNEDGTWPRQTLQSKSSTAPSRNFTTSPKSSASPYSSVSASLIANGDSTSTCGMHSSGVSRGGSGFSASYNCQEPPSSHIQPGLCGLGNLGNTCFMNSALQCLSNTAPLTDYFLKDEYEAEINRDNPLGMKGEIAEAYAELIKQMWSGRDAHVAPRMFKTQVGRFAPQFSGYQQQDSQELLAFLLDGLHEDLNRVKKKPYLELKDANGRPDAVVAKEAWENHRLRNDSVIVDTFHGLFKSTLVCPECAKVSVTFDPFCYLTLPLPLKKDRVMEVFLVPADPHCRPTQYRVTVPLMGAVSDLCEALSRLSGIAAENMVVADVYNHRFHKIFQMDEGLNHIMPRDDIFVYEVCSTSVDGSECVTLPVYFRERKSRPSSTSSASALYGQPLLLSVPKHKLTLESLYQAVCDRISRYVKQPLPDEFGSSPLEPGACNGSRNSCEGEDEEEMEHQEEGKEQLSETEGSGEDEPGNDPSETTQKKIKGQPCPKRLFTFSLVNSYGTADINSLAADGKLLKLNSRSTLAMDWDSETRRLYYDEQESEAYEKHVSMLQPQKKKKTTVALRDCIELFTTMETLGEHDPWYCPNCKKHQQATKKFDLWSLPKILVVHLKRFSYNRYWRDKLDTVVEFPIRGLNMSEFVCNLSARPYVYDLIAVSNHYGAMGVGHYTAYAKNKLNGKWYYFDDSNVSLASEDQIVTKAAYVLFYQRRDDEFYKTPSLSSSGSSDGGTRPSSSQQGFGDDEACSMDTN
Summary of the method: as §1

Measured: log2 ratio of Biotin-Ahx-Ub-VS probe labelling

Sequence of USP34 (Q70CQ2 whole entry, the tested form may be a part): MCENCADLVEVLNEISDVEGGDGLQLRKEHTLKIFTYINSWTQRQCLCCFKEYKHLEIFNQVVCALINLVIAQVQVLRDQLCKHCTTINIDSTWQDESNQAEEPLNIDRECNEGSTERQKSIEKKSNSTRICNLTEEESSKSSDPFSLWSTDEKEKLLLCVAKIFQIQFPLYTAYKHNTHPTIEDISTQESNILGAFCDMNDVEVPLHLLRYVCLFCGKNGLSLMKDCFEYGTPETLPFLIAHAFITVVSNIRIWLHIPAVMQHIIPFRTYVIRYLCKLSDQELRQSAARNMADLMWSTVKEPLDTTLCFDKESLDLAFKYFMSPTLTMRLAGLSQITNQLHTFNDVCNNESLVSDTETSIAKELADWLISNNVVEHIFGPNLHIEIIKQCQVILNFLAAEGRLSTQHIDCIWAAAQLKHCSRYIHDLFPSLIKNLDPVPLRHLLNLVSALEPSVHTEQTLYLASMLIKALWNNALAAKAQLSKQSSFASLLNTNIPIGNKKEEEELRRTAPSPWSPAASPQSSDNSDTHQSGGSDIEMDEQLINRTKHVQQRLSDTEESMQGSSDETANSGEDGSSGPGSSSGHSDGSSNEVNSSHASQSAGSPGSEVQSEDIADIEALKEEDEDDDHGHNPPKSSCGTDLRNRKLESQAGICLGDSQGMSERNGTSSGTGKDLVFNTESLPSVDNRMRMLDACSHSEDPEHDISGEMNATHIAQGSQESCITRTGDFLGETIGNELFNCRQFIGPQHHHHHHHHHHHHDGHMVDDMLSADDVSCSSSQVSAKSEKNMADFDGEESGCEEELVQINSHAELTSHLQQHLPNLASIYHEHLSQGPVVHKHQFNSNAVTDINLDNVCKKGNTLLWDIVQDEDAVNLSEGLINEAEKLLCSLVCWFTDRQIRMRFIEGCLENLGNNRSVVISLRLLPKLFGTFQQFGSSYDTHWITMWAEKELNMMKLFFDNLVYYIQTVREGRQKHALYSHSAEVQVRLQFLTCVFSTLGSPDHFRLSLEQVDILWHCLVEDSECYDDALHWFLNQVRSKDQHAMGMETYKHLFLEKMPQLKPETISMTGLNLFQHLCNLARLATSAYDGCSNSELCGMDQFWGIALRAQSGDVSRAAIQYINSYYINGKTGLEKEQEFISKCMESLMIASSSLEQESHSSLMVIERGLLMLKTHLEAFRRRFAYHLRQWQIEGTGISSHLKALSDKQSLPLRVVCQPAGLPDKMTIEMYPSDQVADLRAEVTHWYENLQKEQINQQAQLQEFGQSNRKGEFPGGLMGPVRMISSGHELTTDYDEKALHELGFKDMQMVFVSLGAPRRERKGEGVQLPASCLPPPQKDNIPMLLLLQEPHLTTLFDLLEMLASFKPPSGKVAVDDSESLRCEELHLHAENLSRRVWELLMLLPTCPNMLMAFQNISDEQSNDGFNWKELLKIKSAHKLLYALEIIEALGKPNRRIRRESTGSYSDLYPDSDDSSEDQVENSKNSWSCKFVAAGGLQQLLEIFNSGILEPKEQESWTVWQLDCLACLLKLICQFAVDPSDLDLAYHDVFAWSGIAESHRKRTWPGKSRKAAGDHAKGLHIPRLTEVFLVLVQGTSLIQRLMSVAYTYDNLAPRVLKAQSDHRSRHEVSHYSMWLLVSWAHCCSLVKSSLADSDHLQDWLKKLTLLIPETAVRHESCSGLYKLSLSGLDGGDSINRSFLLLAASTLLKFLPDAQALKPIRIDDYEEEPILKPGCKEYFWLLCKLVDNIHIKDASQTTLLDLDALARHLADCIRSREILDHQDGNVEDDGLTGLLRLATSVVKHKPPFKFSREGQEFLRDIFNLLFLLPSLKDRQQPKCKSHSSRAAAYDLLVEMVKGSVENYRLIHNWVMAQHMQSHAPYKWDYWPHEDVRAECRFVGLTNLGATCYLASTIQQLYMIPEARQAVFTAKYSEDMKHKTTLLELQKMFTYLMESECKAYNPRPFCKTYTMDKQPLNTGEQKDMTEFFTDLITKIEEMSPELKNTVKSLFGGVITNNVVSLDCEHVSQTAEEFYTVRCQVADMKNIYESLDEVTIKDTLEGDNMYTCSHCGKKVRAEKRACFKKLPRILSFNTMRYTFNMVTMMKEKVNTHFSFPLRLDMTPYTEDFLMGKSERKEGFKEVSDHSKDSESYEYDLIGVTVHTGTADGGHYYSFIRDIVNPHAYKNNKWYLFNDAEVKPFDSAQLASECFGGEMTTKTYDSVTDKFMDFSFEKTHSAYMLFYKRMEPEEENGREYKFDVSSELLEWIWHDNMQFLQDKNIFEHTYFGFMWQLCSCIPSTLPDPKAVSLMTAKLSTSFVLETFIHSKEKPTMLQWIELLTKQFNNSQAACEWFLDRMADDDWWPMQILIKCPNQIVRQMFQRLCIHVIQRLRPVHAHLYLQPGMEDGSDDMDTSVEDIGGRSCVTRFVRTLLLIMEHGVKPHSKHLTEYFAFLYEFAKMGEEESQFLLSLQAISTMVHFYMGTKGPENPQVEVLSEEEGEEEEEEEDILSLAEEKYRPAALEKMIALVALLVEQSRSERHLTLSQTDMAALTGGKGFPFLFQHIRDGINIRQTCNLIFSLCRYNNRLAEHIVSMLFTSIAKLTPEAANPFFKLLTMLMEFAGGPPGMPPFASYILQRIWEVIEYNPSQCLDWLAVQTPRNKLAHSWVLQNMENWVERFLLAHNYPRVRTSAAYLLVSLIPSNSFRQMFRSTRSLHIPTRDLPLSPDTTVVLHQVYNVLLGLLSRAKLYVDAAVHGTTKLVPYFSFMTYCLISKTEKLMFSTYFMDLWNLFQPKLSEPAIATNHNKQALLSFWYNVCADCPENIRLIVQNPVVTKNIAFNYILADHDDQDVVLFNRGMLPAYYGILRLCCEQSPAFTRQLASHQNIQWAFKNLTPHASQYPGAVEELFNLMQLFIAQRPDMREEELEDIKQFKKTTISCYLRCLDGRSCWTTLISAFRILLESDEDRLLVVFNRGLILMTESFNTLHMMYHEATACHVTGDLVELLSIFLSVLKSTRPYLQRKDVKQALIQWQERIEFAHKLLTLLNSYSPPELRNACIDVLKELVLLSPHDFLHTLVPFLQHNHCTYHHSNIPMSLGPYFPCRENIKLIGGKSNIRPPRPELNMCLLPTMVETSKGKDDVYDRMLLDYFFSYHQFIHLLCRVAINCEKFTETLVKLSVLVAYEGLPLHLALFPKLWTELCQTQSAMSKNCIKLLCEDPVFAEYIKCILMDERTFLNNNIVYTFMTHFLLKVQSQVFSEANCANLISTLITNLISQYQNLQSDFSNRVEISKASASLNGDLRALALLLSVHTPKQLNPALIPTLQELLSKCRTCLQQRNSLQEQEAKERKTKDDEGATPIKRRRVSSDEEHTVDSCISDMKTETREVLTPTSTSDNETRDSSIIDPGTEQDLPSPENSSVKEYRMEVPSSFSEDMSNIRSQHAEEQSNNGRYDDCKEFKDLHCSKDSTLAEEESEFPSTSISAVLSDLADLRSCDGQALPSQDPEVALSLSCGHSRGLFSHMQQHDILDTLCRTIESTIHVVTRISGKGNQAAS

O=C(CCl)N1CCN(C(=O)Nc2ccccc2)CC1
inactive: USP34 -0.102 | USP36 -0.282 | USP38 0.184 | USP39 -0.0496 | USP4 0.0949
